From PubChem BioAssay AID1347416 (National Center for Advancing Translational Sciences (NCATS), 2020)
The whole screen tested about 4,100 compounds, of which about 1,600 (39%) were called active. Another 25% or so got no clear call; they are omitted. The list shows a part of the results. A number with no mark means an inactive call. Calls follow the shape of the dose curve; as a rule, active = well fitted inhibition curve with a large enough effect; inconclusive = small, poorly fitted or top-dose-only effect; inactive = no such curve, though single readings can be large or run the other way.

Assay: qHTS Validation assay for Inhibitors of Plasmodium falciparum Dd2 growth in vitro; also: nearly all actives have a fitted effect of over 70% in size
Settings: P. falciparum Dd2 in RBCs, SYBR Green growth, 72 h; series mostly up to 28.7 µM; activity change, negative = inhibition: at the top concentration
From the text: Malaria, a parasitic disease spread to humans through the bite of a Plasmodium infected Anopheles mosquito, continues to be a global health burden affecting millions of people, with an estimated 228 million cases and 405,000 deaths in 2018. Concerns about safety and limitations of current antimalarial treatments strongly emphasize the need to develop new therapeutic options. The scarce number of chemotypes and validated drug targets with efficacy against the liver stage, have hindered development of new antimalarials. To address this, a chemoprophylactic drug discovery effort was conducted through a combined phenotypic high-throughput asexual blood stage and liver stage screen, providing a robust foundation to identify liver-stage active lead chemotypes. Compounds were initially screened against Plasmodium falciparum Dd2 strain parasites using a in vitro SYBRGreen-1 based 72 hr proliferation assay to identify novel chemotypes to advance to liver stage assays. NIH/NCATS Early Translation Branch Assay Submitter (PI): Anton Simeonov Ph.D.
[…] Assay Protocol: PROTOCOL TABLE (as described by Inglese et al., 2007) SEQUENCE No. (e.g., 1, 2, 3, etc.); PARAMETER (e.g., Cells, Incubation, Reagent, etc.); VALUE; DESCRIPTION SEQUENCE, Parameter, Description 1; Reagent; 3 uL complete malaria growth medium, 1536 TC treated Black clear bottom plate 2; Controls; 23 nL positive control artesunate (300 nM final) to column 1; Neutral control DMSO to columns 2-4 3; Compound; 23 nL of compounds in dose response concentration (29 uM to 0.5 nM final) 4; Reagent; 5 uL malaria infected red blood cells (2.5% hematocrit final, 0.3% parasitemia 5; Time; 72 hours at 37C (5% O2, 5% CO2, 90% N2; 95% Rh) 6; Reagent; 2 uL lysis buffer/SYBRGreen-1, 25 sec shake immediately following dispense 7; Time; ~16 hours at 37C (5% O2, 5% CO2, 90% N2; 95% Rh) 8; Detector; EnVision (PerkinElmer) bottom read at 485/14nm excitation and 535/25 nm emission NOTES (numbers refer to sequence above): 1; Complete Malaria Growth Media: 1X RPMI-1640 w/L-glutamine, 5.5g/L Albumax II, 367 uM Hypoxanthine, 25 mM HEPES, 0.25% Sodium Bicarbonate, 35 uM Gentamicin sulfate 2; Controls were added using the Kalypsis Pintool (Wako USA) equipped with 1536 pinhead 3; Compounds were added in a 7-point, titration with a high final concentration of 29 uM by Pintool from seven inter-plate titrations of library plates and two DMSO control plates at the beginning and end (see Yasgar et al., 2008). 4; Red blood cells infected with Plasmodium falciparum Dd2 parasites were used. 6; Lysis buffer: 20 mM Tris-HCl, 10 mM EDTA, 0.16% Saponin, 1.6% Triton-X, 10X SYBR Green. REFERENCE: Inglese J, Shamu CE, Guy RK. 2007. Reporting data from high-throughput screening of small-molecule libraries. Nat Chem Biol. doi:10.1038/nchembio0807-438 Yasgar A, Shinn P, Jadhav A, Auld D, Michael S, Zheng W, Austin CP, Inglese J, Simeonov A. 2008. Compound Management for Quantitative High-Throughput Screening. J Lab Autom 13:79-89. doi:10.1016/j.jala.2007.12.004
% is scaled to controls: 0 for no effect and ±100 for the full control effect; potency is read from the fitted curve at half-maximal effect.

Structure (SMILES)	Potency	activity change, negative = inhibition
Cc1noc(C)c1-c1cc2cc(CN(C)C)oc2c(NCc2cccnc2)n1	1.22 µM (active)	
CCCCOCc1cc(CN2CCN(c3cccc(Cl)c3)CC2)c(O)c2ncccc12	6.68 µM (active)	
CCO[C@H]1OC(C(=O)N2CCN(Cc3ccc4c(c3)OCO4)CC2)=C[C@@H](c2cn(C(C)=O)c3ccccc23)[C@@H]1CCCO	8.41 µM (active)	
Brc1c(C[n+]2ccccc2)nc2ccccn12		-12.1%
CC1(c2ccccc2)CC(c2ccccc2)=Nc2nonc2N1 (stereo not given)	5.31 µM (active)	
CCc1noc(-c2cccn3c(CNC(=O)c4ccc(Cl)cc4)nnc23)n1		16.2%
CCCCCCSc1ccc([C@H]2N[C@@](Cc3ccccc3)(C(=O)OC)[C@H]3C(=O)N(C)C(=O)[C@@H]23)cc1	4.73 µM (active)	
O=C(Nc1cnc2ccccc2c1)c1cccc(-n2cnnn2)c1	2.66 µM (active)	
COc1cc(O)c(C(CCN2CCCCC2)c2cc(OC)c(OC)c(OC)c2)c(OC)c1 (stereo not given)	2.66 µM (active)	
O=c1[nH]c(N2CCOCC2)nc2c1CCN(Cc1cc(Cl)ccc1F)CC2	2.37 µM (active)	
CCN(CC)CCCNC(=O)C1CCN(S(=O)(=O)CC)CC1		9.31%
Cc1cc(Nc2ccc(C)c(C)c2)n2nc(C)nc2n1	4.73 µM (active)	
CCOC(=O)c1c(CNc2ccncc2)n(C)c2cc(Br)c(O)cc12	2.66 µM (active)	
Cc1cc(=O)n(C(C)C(=O)NCc2ccccc2Cl)c2c1c(C)nn2-c1ccccc1 (stereo not given)		27.8%
COc1cc(O)c(C(CCN2CCCCC2)c2ccc(N(C)C)cc2)c(OC)c1 (stereo not given)	2.66 µM (active)	
O=C1NC(=NC2CCCC2)C2(CCN(Cc3ccc(F)cc3)C2)N1c1cc(F)cc(F)c1 (stereo not given)	10.6 µM (active)	
CC1=C[C@@H](CNCc2cccnc2)[C@H](C(C)C)C[C@H]1Cc1nnc(-c2ccc(N(C)C)cc2)o1	5.31 µM (active)	
O=C(c1ccsc1)N1CCN(c2nnc3ccc(C(F)(F)F)cn23)CC1		-20.5%
C/C(=N\Nc1nc(-c2ccccc2O)nc2ccccc12)c1ccccc1	0.75 µM (active)	
Cc1noc(-c2cccs2)c1C(=O)NC(C)c1cccc2ccccc12 (stereo not given)	0.668 µM (active)	
O=C(Nc1ccc(Cl)cc1)c1cc2c(-c3ccccc3)nn(-c3ccccc3)c2s1	2.37 µM (active)	
CC(=O)NCCNC[C@@H]1C=C(C)[C@H](Cc2nnc(-c3ccccc3)o2)C[C@H]1C(C)C	17.2 µM (active)	
COc1ccc(C2C=C(c3ccc(F)cc3)Nc3nc(-c4ccc(Cl)cc4)nn32)cc1 (stereo not given)	0.75 µM (active)	

Structure (SMILES)	Potency	activity change, negative = inhibition
O=C([C@@H]1C[C@H](F)CN1C(=O)Nc1cccc(Cl)c1)N1CCCCC1		9.66%
O[C@H]1[C@H](NCC2CCCCC2)[C@H]2CO[C@H](O2)[C@@H]1N1CCC(Cc2ccccc2)CC1	1.37 µM (active)	
CCc1nc2ccc(C(=O)NCc3ccccc3C)cc2nc1CC		6.91%
COc1ccc(-c2cc(-c3ccc(N4CCOCC4)nc3)cn3cncc23)cc1	7.69 µM (active)	
Cc1ccccc1C(=O)NC(CC(C)C)C(=O)OCC(=O)c1c(N)n(C)c(=O)n(C)c1=O (stereo not given)	2.66 µM (active)	
COc1cncc(Nc2cnc3ccc(-c4ccc(OC)c(OC)c4)nn23)c1	1.22 µM (active)	
CNC(=O)[C@@H]1C[C@H](Oc2cccnc2)CN1S(=O)(=O)c1ccc2c(c1)CCC2		10.2%
COc1ccc(NC(=O)c2ccc3c(c2)n(C)c(=O)c2ccnn23)cc1OC		-18.1%
CNC(=O)N1CCC(Cc2nncn2C(C)C)C1 (stereo not given)		21.1%
CC(=O)N1CCN(c2nc3c(s2)CC(C(=O)NCc2cccc(Cl)c2)CC3)CC1 (stereo not given)		-21.9%
CCOC(=O)c1[nH]c(C)c(CCC(=O)N2CCN(c3cc(Cl)ccc3C)CC2)c1C	1.19 µM (active)	
O=c1c2ccccc2nc(/C=C/c2cc(Br)ccc2O)n1CCCO	9.44 µM (active)	
CCOc1ccc(S(=O)(=O)Nc2ccc3oc4c(c3c2)CC(C)CC4)cc1 (stereo not given)		27.2%
OC(CN1CCC(Cc2ccc(F)cc2)CC1)c1ccc(Cl)cc1 (stereo not given)		-97.7%
CC1=C[C@@H](CNCc2cccnc2)[C@H](C(C)C)C[C@H]1Cc1nnc(-c2ccc([N+](=O)[O-])cc2)o1	5.31 µM (active)	
C=C(C)COc1ccc(-c2ncncc2-c2ccc(Br)cc2)c(O)c1		-25.8%
O=C(Nc1ccc(N2CCCCC2)c(Cl)c1)c1ncn[nH]1	4.73 µM (active)	
O=C(Nc1ccncc1)C1c2ccccc2Oc2ccccc21		-9.75%
CC(=O)Nc1ccc(/C(C)=N\NC(=O)c2ccc(-c3ccccc3)cc2)cc1		18.3%
O=C(Nc1ccc(-c2nnc3n2CCCC3)cc1)c1ccc2ccccc2n1		-19.6%
O=C(c1ccc(F)cc1)N1CCn2c(nnc2-c2ccccc2)C1		0% [at 43.1 µM]
CCCCn1c(N)c(N(CC(C)C)C(=O)c2cc(-c3ccc(OC)c(OC)c3)nc3ccccc23)c(=O)[nH]c1=O	11.9 µM (active)	
CCNC(=O)N1CCCCCC1CN1CCc2ccccc2C1 (stereo not given)		-9.47%

Structure (SMILES)	Potency	activity change, negative = inhibition
CCOc1cc2[nH]c(=O)n(Cc3ccc(C(=O)N4CCN(c5cccc(Cl)c5)CC4)cc3)c(=O)c2cc1OCC		23.4%
COc1ccccc1C1CC(c2ccccc2)=NN1C(=O)c1ccccc1 (stereo not given)	2.37 µM (active)	
CCn1c(/C=C/c2cc(Br)ccc2O)nc2ccccc2c1=O	4.22 µM (active)	
CCOC(=O)c1c(NC(=O)CSc2cn(CCNC(=O)c3cccc(C(F)(F)F)c3)c3ccccc23)sc2c1CCC2		9.72%
Cn1c(SCC(=O)N2c3ccccc3CCc3ccccc32)nnc1-c1cc2ccccc2cc1O	8.41 µM (active)	
O=C(Nc1ccc2c(N3CCOCC3)ncnc2c1)c1ccc(Br)o1	2.66 µM (active)	
C=CCCC(CN1CCCC1)Oc1ccc(C(=O)N2CCCC2)cn1 (stereo not given)	13.3 µM (active)	
CCOc1cccc(CC(=O)Nc2ccc3nc(N4CCCCC4)cc(C)c3c2)c1OCC	6.68 µM (active)	
COc1cncc(Nc2cnc3ccc(-c4ccc(F)cc4)nn23)c1	3.06 µM (active)	
O=C(Nc1ccc(CN2CCOCC2)cc1)c1ccc(-c2ccc(Br)cc2)o1		94.7%
Cc1ccc(C(=O)N2CCC3(CC2)N(c2ccccc2)C(=O)CS3(=O)=O)c(C)c1		18.7%
Nc1nonc1-n1nnc(C(=O)N/N=C/c2ccc(F)cc2)c1-c1ccc2c(c1)OCO2	0.335 µM (active)	
CC(=O)Nc1ccc(S(=O)(=O)N2CCC(n3c(C)nc4cccnc43)CC2)cc1		23.5%
COc1ccc(CN2CCCC(N3CCc4ccccc4C3)C2)c(O)c1 (stereo not given)	2.99 µM (active)	
COc1cccc(CNC(=O)N[C@@H]2CN(Cc3ccncc3)C[C@H]2CN(C)C)c1		0%
COC(=O)c1cnn(-c2ccc(C(=O)Nc3cccc(C(C)=O)c3)cc2)c1N		7.57%
F[C@@H]1CN(CC2CC2)C[C@@H]1OCc1nc2ccccc2o1		2.15% [at 57.5 µM]
Oc1ccccc1CN1CCCC(N2CCN(c3cccc(C(F)(F)F)c3)CC2)C1 (stereo not given)	1.33 µM (active)	
N#Cc1cccc(S(=O)(=O)N2CC(C(=O)NC3CCCCC3)C3(CCOCC3)C2)c1 (stereo not given)		11.3%
CN1C(=O)CC(C(=O)O)C12CCN(Cc1cccc(C(=O)O)n1)CC2 (stereo not given)		37.6%
OC(CNCc1cccc(Cl)c1)c1ccccc1 (stereo not given)	4.73 µM (active)	
CCN1CCCC1CNc1ncnc2c1[nH]c1ccc(Cl)cc12 (stereo not given)	2.99 µM (active)	
Cc1ccc(-c2noc(-c3ccc(N4CCCC4)c([N+](=O)[O-])c3)n2)cc1		-4.43%

Structure (SMILES)	Potency	activity change, negative = inhibition
COc1cc(/C=C(\C#N)c2nc3ccccc3[nH]2)cc(Cl)c1OCc1ccccc1Cl	5.31 µM (active)	
O=C1C(Nc2ccccc2)=C/C(=N/S(=O)(=O)c2cccs2)c2ccccc21	0.335 µM (active)	
CC(C)(C)c1ccc(C(=O)N2CCN(C(=O)c3nnn4c3COC(c3ccccc3)C4)CC2)cc1 (stereo not given)	10.6 µM (active)	
Cc1ccccc1Nc1nnc(SCc2cc(=O)n3ccsc3n2)s1		4.3%
CCOc1cc(C(=O)Nc2nnc(CC)s2)ccc1OCC(=O)N1CCOCC1		-12.8%
COc1cc(/C=C(\C#N)c2nc3ccccc3[nH]2)ccc1OCc1ccc(F)cc1	5.31 µM (active)	
O=C(NC1CC1)c1ccc(CSCc2cccc(F)c2)o1	8.41 µM (active)	
Clc1ccc(-c2nc(N3CCOCC3)nc3ccccc23)cc1		7.5%
COCc1ccc2c(c1)c(OC(C)(C)C(=O)NCC1CCOCC1)nn2Cc1cccnc1		22.6%
Cc1ccccc1-n1c(SCC(=O)Nc2ccc(Cl)cc2Cl)nc(O)cc1=O		-7.22%
COc1ccc(C(=O)N2CCC(c3nc(C4CCOCC4)no3)CC2)cn1		2.15%
CCOC(=O)c1ccccc1NC1c2ccccc2C(=O)N1C1CCN(C(=O)OCC)CC1 (stereo not given)	13.3 µM (active)	
O=C(COc1ccc(Cl)cc1)NCCc1csc(-c2cccc(F)c2)n1		-1.83%
CC(C)c1noc(-c2cccn3c(CNC(=O)c4cccc(Cl)c4)nnc23)n1		-8.33%
CN1CCN(c2ccc(Nc3ccnc4cc(Cl)ccc34)cc2)CC1	0.188 µM (active)	
O=C(Nc1sc2c(c1C(=O)NCc1ccco1)CCCC2)c1cc(=O)c2ccccc2o1	10.6 µM (active)	
COc1ccc(C2C(C(=O)N3CCCCC3)CC(=O)N2c2ccc(OC)cc2)cc1 (stereo not given)	7.5 µM (active)	
CCOC(=O)C1=C(O)/C(=C/c2cc(C)n(-c3ccccc3)c2C)N=C1C		-4.25%
CC(C)c1cc(C(=O)Nc2cc(Cl)ccc2O)no1	6.68 µM (active)	
COc1ccc(-n2cc(CNC3CCN(C)CC3)c(-c3cccc(F)c3)n2)cc1	10.6 µM (active)	
CC(C)c1noc(-c2cn(C3CCN(C(=O)COc4ccccc4)CC3)nn2)n1		22.5%
